The source holds several records for some structures; these can differ, active in one and inactive in another. The source made the active and inactive calls. Rule for the calls: active = hit-call score of the fitted dose curve at least 0.9, where 1 is the maximum; inactive = score below 0.9.

Read-out in the assay: Monocyte Chemoattractant Protein-1 (MCP1), CCL2 (gene 6347)
The assay can be described thus: BSK_4H_MCP1: BioMAP Diversity Plus: 4H Assay for Monocyte Chemoattractant Protein-1 (MCP1) Biomarker Activity (AID 2283018). The settings on record: primary human endothelial cells (HUVEC); actives raise or lower the signal. As for the experimental part:
BSK_4H is a cell-based, multiplexed-readout assay that uses umbilical vein endothelium, a human vascular primary cell, with measurements taken at 24 hours after chemical dosing in a 96-well plate.BSK_4H_MCP1 is an assay component measured in the BSK_4H assay. It measures MCP-1 antibody related to regulation of gene expression using ELISA technology.Data from the assay component BSK_4H_MCP1 was analyzed into 1 assay endpoint. This assay endpoint, BSK_4H_MCP1, was analyzed with bidirectional fitting relative to DMSO as the negative control and baseline of activity. Using a type of binding reporter, gain or loss-of-signal activity can be used to understand changes in the signaling as they relate to the gene CCL2. Furthermore, this assay endpoint can be referred to as a primary readout, because this assay has produced multiple assay endpoints where this one serves a signaling function. To generalize the intended target to other relatable targets, this assay endpoint is annotated to the cytokine intended target family, where the subfamily is chemotactic factor.
The levels of cell surface (or secreted, indicated by the prefix "s") biomarker endpoints were measured by ELISA. Overt cytotoxicity to cells in confluent adherent cultures (all systems other than the BT system) was assessed by measuring total protein levels using sulforhodamine B (SRB) staining in parallel cultures at the time of biomarker measurements, indicated as SRB endpoints. For proliferation assays for adherent cell types, individual cell types are cultured at sub-confluence and relative cell numbers quantified by SRB staining at time points optimized for each system (48 h: 3C and CASM3C systems; 72 h: BT and HDF3CGF systems; 96 h: SAg system). SRB was performed by staining cells with 0.1% SRB after fixation with 10% TCA and reading wells at 560 nm.Viability and proliferation of PBMC (T cells) was quantified by Alamar Blue reduction for the SAg and BT systems. For PBMC viability (referred to as PBMC Cytotoxicity within the assay endpoint names), cells were plated (75,000/well in a 96-well plate) and then chemical samples added for 1 h before addition of activators, SEB and TSST-1 (20 ng/mL final concentration each). Cells were incubated for 90 h. Then, Alamar Blue (20 uL/well) (Invitrogen, Cat DAL1100) was added for 6 h, and the plates were read with a fluorescence microplate reader at 546/580 nm (excitation/emission). For PBMC proliferation, cells were plated and activated as above but incubated for only 16 h prior to addition of Alamar Blue. Plates were read after 6 h.
For the molecule `CCN(CC)C(=O)SCc1ccc(Cl)cc1`, the outcome was inactive.
For `CCOCN(C(=O)CCl)c1c(C)cccc1CC`, the concentration at half-maximal activity (AC50) was 20 µM (active).
Same read-out and setting: the value for `CCC(C)Nc1c([N+](=O)[O-])cc(C(C)(C)C)cc1[N+](=O)[O-]` (stereo not given) was 20 µM (active).
For the molecule `O=C1c2ccccc2C(=O)N1SC(Cl)(Cl)Cl`, the outcome was inactive.
For `Oc1cc(Cl)ccc1Oc1ccc(Cl)cc1Cl`, the AC50 was 11.6 µM (active) [middle of 4 runs].
Same read-out and setting: for `CCC(C)(NC(=O)c1cc(Cl)c(C)c(Cl)c1)C(=O)CCl` (stereo not given) the value was 13.8 µM (active).
With `COc1cc(OC)nc(NC(=O)NS(=O)(=O)c2cc(NC=O)ccc2C(=O)N(C)C)n1`, the outcome was inactive.
In the case of `CC[C@H](C)[C@H]1O[C@]2(C=C[C@@H]1C)C[C@@H]1C[C@@H](C/C=C(\C)[C@@H](O[C@H]3C[C@H](OC)[C@@H](O[C@H]4C[C@H](OC)[C@@H](O)[C@H](C)O4)[C@H](C)O3)[C@@H](C)/C=C/C=C3\CO[C@@H]4[C@H](O)C(C)=C[C@@H](C(=O)O1)[C@]34O)O2` (tested in a mixture with another compound), the AC50 is 6.96 µM (active).
In the case of `Cc1[nH]c(=O)n(C(C)(C)C)c(=O)c1Cl`, the outcome was inactive.
Same read-out and setting: for `CN1CSC(=S)N(C)C1` the value was “inactive”.
For `CC1(c2ccc(Oc3ccccc3)cc2)OC(=O)N(Nc2ccccc2)C1=O` (stereo not given), the AC50 is 16.3 µM (active).
In the case of `CNC(=O)Oc1ccccc1OC(C)C`, the outcome was inactive.
Take `CNC(=O)CSP(=S)(OC)OC`: the outcome was inactive.
Same read-out and setting: the value for `CCS(=O)(=O)c1cccnc1S(=O)(=O)NC(=O)Nc1nc(OC)cc(OC)n1` was “inactive”; that for `O=[N+]([O-])/N=C1\NCCN1Cc1ccc(Cl)nc1` was “inactive”.
Same read-out and setting: for `COP(=O)(OC)OC=C(Cl)Cl` the value was “inactive”; for `O=C(O)COc1ccc(Cl)cc1Cl`, “inactive”.
Regarding `COP(=S)(OC)Oc1ccc([N+](=O)[O-])cc1`, the outcome was inactive.
Turning to `CC(C)N(C(=O)COc1nnc(C(F)(F)F)s1)c1ccc(F)cc1`, the AC50 was 22.4 µM (active).
Consider `COP(=S)(OC)Oc1ccc(SC)c(C)c1`, for which the result was inactive.
As to `Clc1ccccc1-c1nnc(-c2ccccc2Cl)nn1`, the AC50 is 20 µM (active).
As for `CNC(=O)Oc1cccc(N=CN(C)C)c1`, the outcome was inactive.
In the case of `CC1(C)C(C=C(Cl)Cl)C1C(=O)OC(C#N)c1ccc(F)c(Oc2ccccc2)c1` (stereo not given), the AC50 was 7.95 µM (active).
On to `O=S(=O)(O)C(F)(F)C(F)(F)C(F)(F)C(F)(F)C(F)(F)C(F)(F)C(F)(F)C(F)(F)F`, for which the result was inactive.
`O=C(O)CCCOc1ccc(Cl)cc1Cl`: the outcome was inactive.
On to `O=C(Nc1ccccc1)Nc1cnns1`, for which the outcome was inactive.
With `CCC(C)(C)C(=O)OC1=C(c2ccc(Cl)cc2Cl)C(=O)OC12CCCCC2`, the AC50 is 15.1 µM (active).
Consider `O=C(NC(=O)c1c(F)cccc1F)Nc1ccc(OC(F)(F)C(F)OC(F)(F)F)c(Cl)c1` (stereo not given), for which the outcome was inactive.
For the molecule `O=C(O)C(F)(F)C(F)(F)C(F)(F)C(F)(F)C(F)(F)C(F)(F)C(F)(F)F`, the outcome was inactive.
As to `C#CCN1C(=O)COc2cc(F)c(N3C(=O)C4=C(CCCC4)C3=O)cc21`, the result was inactive.
The same measure, in the same setting: for `COc1nn(CSP(=S)(OC)OC)c(=O)s1` the value was “inactive”.
Same read-out and setting: the value for `ClC1C(Cl)C(Cl)C(Cl)C(Cl)C1Cl` (stereo not given) was “inactive”.
The same measure, in the same setting: the value for `COC(=O)c1ccccc1CS(=O)(=O)NC(=O)Nc1nc(OC)cc(OC)n1` was “inactive”.
Consider `CCCN(CCOc1c(Cl)cc(Cl)cc1Cl)C(=O)n1ccnc1`, for which the half-maximal activity concentration (AC50) is 20 µM (active).
In the case of `CCOC1Oc2ccc(OS(C)(=O)=O)cc2C1(C)C` (stereo not given), the outcome was inactive.
In the case of `Oc1ccc(Cl)cc1Cc1ccccc1`, the outcome was inactive and the half-maximal activity concentration (AC50) is 14.5 µM (active) [middle of 5 runs].
`CCc1ccc(C(=O)NN(C(=O)c2cc(C)cc(C)c2)C(C)(C)C)cc1`: the outcome was inactive.
Still for that read-out and setting: for `N#CN` the value was “inactive”.
As to `COC(=O)c1ccccc1S(=O)(=O)NC(=O)N(C)c1nc(C)nc(OC)n1`, the result was inactive.

These data come from PubChem BioAssay (EPA / NIEHS).
